Assay outcomes deposited in PubChem BioAssay by National Center for Advancing Translational Sciences (NCATS).
ELG1 genotox: qHTS screen for small molecules that induce genotoxicity in human embryonic kidney (HEK293T) cells expressing luciferase-tagged ELG1; HEK293T ELG1-luciferase reporter, luminescence, 16 h; Potency, µM (highest dose often 46 µM), for inactives: top-dose activity change, positive = activation, hits mostly activators; 330,000 tested, 1.3% active; AID 504466, 2011; further: % of control where 0% means no effect; nearly all actives have a fitted effect of over 60% in size
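Cells (2,000/well) expressing the ELG1-luciferase fusion are dosed by pin tool and kept 16 hr at 37 °C, 5% CO2. Signal comes from ONE-Glo luciferase reagent after 30 min at room temperature.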
SMN2 splice up: qHTS Assay for Enhancers of SMN2 Splice Variant Expression | HEK293 SMN2-luciferase splicing reporter, luminescence, 30-36 h | Potency, µM (highest dose often 46.1 µM), inactives show at the top dose activity change, positive = activation, most hits filed as activators | 210,000 tested, 2.8% active; further: % of control where 0% means no effect; nearly all actives have a fitted effect of over 55% in size
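qHTS luciferase splicing reporter: luminescence rises when SMN2 exon 7 is included in transfected HEK293 cells. Compound exposure lasted 30-36 h at 37C, with 4.5 mM final sodium butyrate as control, followed by a ONE-Glo read.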
Rab9 prom act: qHTS Assay for Rab9 Promoter Activators | Huh7 Rab9 promoter-luciferase reporter, luminescence, 24 h | Potency, µM (series often up to 9.22 µM), inactives show top-dose activation, negative = inhibition, hits mostly activators | 320,000 tested, 2.8% active | AID 485297, 2010; further: % of control where 0% means no effect; nearly all actives have a fitted effect of over 60% in size
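Luciferase signal after 10 min detection reagent at ambient indicates Rab9 promoter upregulation; stably transfected Huh7 cells were treated 24 h with compound in DMSO at 37 °C, 5% CO2.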
NPC1 promoter act: qHTS Assay for NPC1 Promoter Activators | Huh7 NPC1 promoter luciferase reporter, 24 h | Potency, µM (highest dose often 9.22 µM), for the others: at the highest dose activation, usual class: activators | 320,000 tested, 2.4% active; further: % of control where 0% means no effect; nearly all actives have a fitted effect of over 60% in size
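Huh7 reporter cells (NPC1 promoter driving luciferase) are dosed with compound for 24 h at 37 °C, 5% CO2; luciferase detection reagent is then added and luminescence measured after 10 min at ambient temperature.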
KinaseGlo FLuc: Counterscreen for Luciferase (Kinase-Glo TM) Inhibition; Kinase-Glo luciferase, ATP luminescence, 8 min; Potency, µM (top dose mostly 38.3 µM), without a hit: at the highest dose activity change, negative = inhibition, actives largely listed as inhibitors; 200,000 tested, 0.28% active; AID 1379, 2008; further: on the % scale 0 is the no-effect control and ±100 the full control effect; nearly all actives have a fitted effect of over 60% in size
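Compounds were added to a substrate mix at pH 7.2 (50 mM imidazole, 10 uM ATP, within the enzyme's linear range), followed by Kinase-Glo detection reagent; luminescence was measured after 8 minutes at ambient temperature.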
FLuc modulator: qHTS profiling assay for firefly luciferase inhibitor/activator using purifed enzyme and Km concentrations of substrates (counterscreen for miR-21 project) | Luciferin 4-monooxygenase (Photinus pyralis), P08659 | purified FLuc, Km substrates, luminescence inhibition | Potency, µM (top dose mostly 57.5 µM), inactives show at the top dose activity change, negative = inhibition, hits mostly inhibitors | 360,000 tested, 6.9% active | AID 588342, 2011;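 further: plate controls were vehicle for no effect and reference inhibitor for full effect; nearly all actives have a fitted effect of over 55% in size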
Target sequence (P08659 whole entry, looked up): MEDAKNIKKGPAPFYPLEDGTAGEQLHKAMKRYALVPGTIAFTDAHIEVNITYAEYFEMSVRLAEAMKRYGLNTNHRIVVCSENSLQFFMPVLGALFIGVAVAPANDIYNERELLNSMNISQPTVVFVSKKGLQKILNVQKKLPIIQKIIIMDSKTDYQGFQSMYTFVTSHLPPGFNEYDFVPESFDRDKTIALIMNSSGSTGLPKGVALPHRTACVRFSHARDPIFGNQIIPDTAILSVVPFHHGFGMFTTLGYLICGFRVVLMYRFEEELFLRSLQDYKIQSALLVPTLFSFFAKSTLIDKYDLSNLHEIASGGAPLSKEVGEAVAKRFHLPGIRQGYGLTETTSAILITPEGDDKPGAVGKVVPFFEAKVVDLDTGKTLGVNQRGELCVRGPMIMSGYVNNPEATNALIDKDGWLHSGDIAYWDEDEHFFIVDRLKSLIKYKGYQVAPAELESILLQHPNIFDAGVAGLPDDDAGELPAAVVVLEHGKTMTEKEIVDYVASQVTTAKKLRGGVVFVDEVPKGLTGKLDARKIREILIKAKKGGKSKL
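Purified P. pyralis luciferase (10nM final) with 10uM D-luciferin and 10uM ATP (Km levels) in 50mM Tris acetate pH 7.5, 10mM Mg acetate, 0.01% Tween-20, 0.05% BSA; qHTS 6-point titration, ~60 µM downward; luminescence read.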
The depositor's hits bear a star; [ ] = another dose, or the depositor's remark. An excerpt weighted towards active compounds, which were near 7.3% of everything screened. The call rests on the fitted dose curve; in most records, active means well fitted curve in the direction sought with a large enough effect; inconclusive means small, poorly fitted or top-dose-only effect, or another doubt; inactive means no such curve, though single readings can be large; an effect the other way counts as inactive or inconclusive. Potency means the concentration at half of the fitted maximal effect.

O=C1C(C2=NC(C(=O)O)C3C(=O)N(c4ccc(Cl)cc4)C(=O)C23)=C(O)c2ccccc21 (stereo not drawn) was read as ELG1 genotox 3%, SMN2 splice up -3%, Rab9 prom act 10%, NPC1 promoter act -4%, KinaseGlo FLuc -12% and FLuc modulator 6.7µM*.
Cc1ccc(NC(=O)C(c2ccc(Cl)cc2)N2CCOCC2)cc1 (stereo not drawn) was read as ELG1 genotox 11%, SMN2 splice up inconclusive, Rab9 prom act 1%, NPC1 promoter act -5%, KinaseGlo FLuc 13% and FLuc modulator 2%.
Cc1ccc(-c2nnc(NCCCO)c3ccccc23)cc1 was read as ELG1 genotox 5%, Rab9 prom act 0%, NPC1 promoter act -2% and FLuc modulator 3%.
COc1ccc(-c2c(C)nc3c(-c4ccccn4)cnn3c2N)cc1 was read as ELG1 genotox 1.2µM*, Rab9 prom act 0.32µM*, NPC1 promoter act 0.32µM* and FLuc modulator 0.54µM*.
For Cc1ccc(S(=O)(=O)Nc2nc(C)c(C(=O)Nc3ccccc3)s2)cc1 the results were ELG1 genotox -1%, SMN2 splice up inconclusive, Rab9 prom act 1%, NPC1 promoter act -3%, KinaseGlo FLuc 4% and FLuc modulator -18%.
N/C(=N\OC(=O)C12CC3CC(CC(C3)C1)C2)c1ccccn1 was read as ELG1 genotox inconclusive, SMN2 splice up 23%, Rab9 prom act 20%, NPC1 promoter act 17%, KinaseGlo FLuc 1% and FLuc modulator 7.6µM*.
For O=C(OCC(=O)c1cccs1)c1ccccc1 the results were ELG1 genotox inconclusive, SMN2 splice up -6%, Rab9 prom act 11%, NPC1 promoter act 21%, KinaseGlo FLuc 8.9µM* and FLuc modulator 0.95µM*.
`C/C=C/C(=O)OCC(=O)Nc1ccc(SC(F)F)cc1` gave ELG1 genotox 2%, SMN2 splice up 5%, Rab9 prom act 1%, NPC1 promoter act -27%, KinaseGlo FLuc -1% and FLuc modulator 17µM*.
COc1ccccc1-c1ccc(SCc2cccc(C)c2)nn1 was read as ELG1 genotox 0%, SMN2 splice up -58%, Rab9 prom act 1%, NPC1 promoter act -1%, KinaseGlo FLuc -4% and FLuc modulator inconclusive.
`CC(=O)N1CCCc2cc(S(=O)(=O)N(C)CC(=O)Nc3ccc(C)cc3C)ccc21` gave FLuc modulator -2%.
Screening Cc1ccc(CONC(=O)c2ccc(C)cc2)cc1 returned ELG1 genotox inconclusive, Rab9 prom act inconclusive, NPC1 promoter act inconclusive and FLuc modulator 13µM*.
CCCCOc1ccc(CSCCN)cc1Cl was read as ELG1 genotox inconclusive, Rab9 prom act -20%, NPC1 promoter act -21% and FLuc modulator 12µM*.
Screening CCc1ccc(Nc2nnc(SC(C)C(=O)NC3CC3)s2)cc1 (stereo not drawn) returned ELG1 genotox -2%.
Screening CCC(C(=O)Nc1cccnc1)n1c(=O)[nH]c2ccccc2c1=O (stereo not drawn) returned ELG1 genotox -1%[9.26 µM], Rab9 prom act -2%, NPC1 promoter act -1% and FLuc modulator 1%.
Screening O=C(Nc1ccc(SC(F)F)cc1)c1cc(-c2ccc3c(c2)OCCO3)on1 returned FLuc modulator 5.4µM*.
`CCOC(=O)c1[nH]c(COC(=O)CCCOc2ccccc2)c(C(=O)OCC)c1C` gave ELG1 genotox 0%, SMN2 splice up 2%, Rab9 prom act 2%, NPC1 promoter act -4%, KinaseGlo FLuc -10% and FLuc modulator 6%.
CCCn1cnc2cc(NCc3ccccc3OCC)ccc21 was read as SMN2 splice up -9% and FLuc modulator -19%.
`Cc1cccc(/C(N)=N/OC(=O)Cc2cccs2)c1` gave ELG1 genotox inconclusive, SMN2 splice up 10%, Rab9 prom act inconclusive, NPC1 promoter act inconclusive, KinaseGlo FLuc -4% and FLuc modulator 13µM*.
For O=C(Nc1nc(-c2ccco2)c(-c2ccco2)s1)C1CCC1 the results were ELG1 genotox 4%, SMN2 splice up 13%, Rab9 prom act -6%, NPC1 promoter act 0%, KinaseGlo FLuc -4% and FLuc modulator 19µM*.
For COc1ccc(-n2cc(CNCCc3nc(C)cc(C)n3)c(-c3ccccc3Cl)n2)cc1 the results were ELG1 genotox -4%, SMN2 splice up -78%, Rab9 prom act 12%, NPC1 promoter act -10%, KinaseGlo FLuc -4% and FLuc modulator inconclusive.
O=C1c2ccccc2CN1CCSC(=S)N1CCSCC1 was read as ELG1 genotox 14%, SMN2 splice up 15%, Rab9 prom act 3.2µM*, NPC1 promoter act inconclusive, KinaseGlo FLuc -6% and FLuc modulator 24µM*.
Screening Oc1ccccc1/C=N/Nc1cccc2cccnc12 returned ELG1 genotox inconclusive, SMN2 splice up inconclusive, Rab9 prom act 13%, NPC1 promoter act inconclusive, KinaseGlo FLuc -17% and FLuc modulator 1.5µM*.
Screening O=C(COc1cccc(F)c1)NNC(=O)c1cccc(-n2cccc2)c1 returned ELG1 genotox 2%, Rab9 prom act -2%, NPC1 promoter act -1% and FLuc modulator 3%.
Screening O=C(Nc1ccccc1C(F)(F)F)n1ncc2cc(Cl)ccc21 returned FLuc modulator -8%.
Screening COC(=O)c1sc(-c2ccccc2)cc1NC(=O)Nc1ccc(Cl)cc1 returned SMN2 splice up 2% and FLuc modulator -8%.
`O=C(CCCOc1ccccc1)N1CCN(c2ccc(F)cc2)CC1` gave ELG1 genotox inconclusive, SMN2 splice up -4%, Rab9 prom act 27%, NPC1 promoter act 25%, KinaseGlo FLuc 17% and FLuc modulator 27µM*.
For COc1ccccc1N1CCN(C(=O)COc2ccc(C)cc2Br)CC1 the results were ELG1 genotox 2%, SMN2 splice up 1%, Rab9 prom act -1%, NPC1 promoter act 2%, KinaseGlo FLuc -2% and FLuc modulator -2%.
`O=C(N/N=C/C(Br)=C\c1ccccc1)c1ccco1` gave ELG1 genotox inconclusive, Rab9 prom act 4µM*, NPC1 promoter act 2.5µM* and FLuc modulator 3µM*.
Cc1ccc(NC(=O)Nc2cn(C)c(=O)c3ccccc23)c(Cl)c1 was read as FLuc modulator 1%.
Screening Cc1cccc(CCN(C(=O)Cc2cccs2)C(C(=O)NC2CCCCC2)c2cccnc2)c1 (stereo not drawn) returned ELG1 genotox -3%, SMN2 splice up 12%, Rab9 prom act -4%, NPC1 promoter act -3%, KinaseGlo FLuc -3% and FLuc modulator 4%.
`O=C(N/N=C/c1cccs1)c1c[nH]c2ccccc12` gave ELG1 genotox inconclusive, SMN2 splice up 11µM*, Rab9 prom act 2.8µM*, NPC1 promoter act 3.2µM*, KinaseGlo FLuc -3% and FLuc modulator 6µM*.
